# ChEMBL document CHEMBL1157539, “Thousands of chemical starting points for antimalarial lead identification” (Nature, 2010)
# Where “and” joins values, the source holds several entries; their conditions need not be identical. Identical values can stand only once.
# Experiments:
# Assay type in all cases: functional
# [1] = tested on: Plasmodium falciparum; experiment: GSK_TCMDC: Inhibition of Plasmodium falciparum 3D7 in whole red blood cells, using parasite LDH activity as an index of growth. Test compounds present at 2uM
# [2] = tested on: Plasmodium falciparum; experiment: GSK_TCMDC: Inhibition of Plasmodium falciparum Dd2 in whole red blood cells, using parasite LDH activity as an index of growth. Test compounds present at 2uM
# [3] = tested on: HepG2; experiment: GSK_TCMDC: Percent inhibition of human HepG2 cell line. Test compounds present at 10uM.
SMILES,Inhibition [1],Inhibition [2],Inhibition [3]
Br.COC(=O)c1ccc(CC(C)NCC(O)c2cccc(OC(F)(F)F)c2)cc1 (stereo not given),98%,67%,2%
COc1ccc(CC(C)NCC(O)c2cccc(C(F)(F)F)c2)cc1 (stereo not given),98%,94%,0%
O=C(/C=C/c1ccc(Cl)c(Cl)c1)N(Cc1ccccc1)C1CCC(CN2CCC(c3c[nH]c4ccccc34)CC2)CC1 (stereo not given),100%,59%,37%
CN1CC=C(c2c[nH]c3ccc(OCc4ccccc4)cc23)CC1,95%,97%,0%
O=C(NC1CCC(CN2CCC(c3c[nH]c4ccccc34)CC2)CC1)c1cc2ccccc2s1 (stereo not given),98% and 100%,68% and 43%,44%
O=C(NC1CCC(CN2CCC(c3c[nH]c4ccccc34)CC2)CC1)c1cc(-c2ccc(F)cc2F)ccc1O (stereo not given),100%,100%,30%
CN1CC=C(c2c[nH]c3ccc(Oc4ccccc4)cc23)CC1.O=C(O)C(=O)O,98%,98%,40%
O=C(/C=C/c1ccc(Cl)cc1)NC1CCC(CN2CCC(c3c[nH]c4ccccc34)CC2)CC1 (stereo not given),99% and 100%,90% and 67%,40% and 39%
O=C(/C=C/c1ccc(Cl)c(Cl)c1)NCC1CCC(N2CCC(c3c[nH]c4ccccc34)CC2)CC1 (stereo not given),100%,95%,48%
Cc1csc(-c2ccc3[nH]cc(C4=CCN(C)CC4)c3c2)n1,93%,78%,10%
